The source made the active and inactive calls. How the source made its calls: active means hit-call score of the fitted dose curve at least 0.9, where 1 is the maximum; inactive means score below 0.9.
What was measured:
[1] = ATG_GLI_CIS: Attagene CIS-FACTORIAL HepG2 Assay for human Zinc Finger Protein GLI1 (AID 2282945); conditions: HepG2, Attagene cis-factorial reporter mRNA, GLI element; actives raise or lower the signal
Summary of the method: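 Transiently transfected HepG2 cells report endogenous transcription factor activity via cis-element-driven reporter units. After 24 h compound exposure, reporter mRNA was measured by RT-PCR with capillary electrophoresis; bidirectional fitting against DMSO baseline.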

[2] = ATG_GRE_CIS: Attagene CIS-FACTORIAL HepG2 Assay for human Glucocorticoid Response Elements (GRE) (AID 2282947); conditions: HepG2 GRE cis-reporter, Attagene multiplex mRNA; actives raise or lower the signal
Summary of the method: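 Read-out: fluorescent reporter-transcript fragments separated by capillary electrophoresis after RT-PCR. Transiently transfected HepG2 cells carrying cis-element-driven reporter units were dosed for 24 h; gain or loss of signal fitted against DMSO control.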

[3] = ATG_ISRE_CIS: Attagene CIS-FACTORIAL HepG2 Assay for human Interferon Regulatory Factor 1 (IRF1) binding to an Interferon-Stimulated Response Element (ISRE) (AID 2282948); conditions: HepG2 ISRE cis-reporter (Attagene), mRNA transcription readout; actives raise or lower the signal
Summary of the method: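 Multiplexed mRNA reporter readout in human liver HepG2 cells: cis-element-driven reporters transfected, compound added for 24 h, transcripts amplified, fluorescently labelled and sized by capillary electrophoresis; curve fitting bidirectional against DMSO.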

[4] = ATG_M_32_CIS: Attagene CIS-FACTORIAL HepG2 Assay for M32 Transcription Factor (Internal Marker) (AID 2282949); conditions: HepG2 Attagene cis-factorial M32 reporter, mRNA; actives raise or lower the signal;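 further: background control marker of the multiplexed CIS panel rather than a real target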
Summary of the method: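 Using DMSO as baseline, bidirectional curve fits were applied to reporter mRNA signals. These came from transiently transfected HepG2 cells exposed for 24 h, with RNA analysed by RT-PCR, FAM primer extension, HpaI digestion and CE.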

[5] = ATG_M_06_CIS: Attagene CIS-FACTORIAL HepG2 Assay for M06 Transcription Factor (Internal Marker) (AID 2282950); conditions: HepG2 Attagene CIS-FACTORIAL M06 internal marker reporter; actives raise or lower the signal
Summary of the method: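 Terse: HepG2, transient MRTU transfection (FuGene 6), 24 h dosing; total RNA, oligo(dT) RT, PCR, FAM label, HpaI cut, capillary electrophoresis; bidirectional fit vs DMSO baseline; background-control endpoint.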

[6] = target: Hypoxia-inducible factor 1-alpha (Homo sapiens) (UniProt Q16665); test: ATG_HIF1a_CIS: Attagene CIS-FACTORIAL HepG2 Assay for human Hypoxia Inducible Factor 1 (HIF1A) (AID 2282951); conditions: HepG2 Attagene cis-factorial HIF1a reporter transcription; actives raise or lower the signal
Chain of Hypoxia-inducible factor 1-alpha (Homo sapiens) (Q16665 whole entry, looked up): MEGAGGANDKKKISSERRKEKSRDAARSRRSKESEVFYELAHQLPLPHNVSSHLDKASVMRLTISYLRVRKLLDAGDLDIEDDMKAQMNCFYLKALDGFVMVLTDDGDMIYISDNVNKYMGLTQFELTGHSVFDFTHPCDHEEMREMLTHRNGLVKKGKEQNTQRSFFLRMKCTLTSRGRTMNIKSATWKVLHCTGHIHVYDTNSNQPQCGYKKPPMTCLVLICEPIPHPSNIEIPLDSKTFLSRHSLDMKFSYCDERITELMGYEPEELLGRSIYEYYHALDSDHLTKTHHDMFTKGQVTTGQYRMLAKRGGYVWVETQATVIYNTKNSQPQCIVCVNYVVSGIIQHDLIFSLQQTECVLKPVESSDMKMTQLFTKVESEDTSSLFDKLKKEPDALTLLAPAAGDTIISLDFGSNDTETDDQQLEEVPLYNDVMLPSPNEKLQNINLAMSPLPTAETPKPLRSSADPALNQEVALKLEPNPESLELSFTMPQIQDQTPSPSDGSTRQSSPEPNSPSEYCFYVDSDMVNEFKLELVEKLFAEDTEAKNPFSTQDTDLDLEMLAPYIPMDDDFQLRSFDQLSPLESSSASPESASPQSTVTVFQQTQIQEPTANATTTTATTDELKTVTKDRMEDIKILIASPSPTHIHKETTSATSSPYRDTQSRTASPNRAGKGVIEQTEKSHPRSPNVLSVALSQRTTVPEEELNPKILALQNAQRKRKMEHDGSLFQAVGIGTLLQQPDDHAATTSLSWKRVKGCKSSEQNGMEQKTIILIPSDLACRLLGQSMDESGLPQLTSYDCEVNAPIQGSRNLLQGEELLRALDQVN
Summary of the method: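 After 24 h chemical exposure of reporter-transfected HepG2 cells, reporter cDNA was PCR-amplified, labelled by 6-FAM primer extension (2 min 95 C, 20 s 68 C, 10 min 72 C), HpaI-cut (2 h, 37 C) and analysed by CE.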

[7] = target: Hepatocyte nuclear factor 6 (Homo sapiens) (UniProt Q9UBC0); test: ATG_HNF6_CIS: Attagene CIS-FACTORIAL HepG2 Assay for human Hepatocyte Nuclear Factor 6 (HNF6) (AID 2282952); conditions: HepG2 Attagene cis-factorial HNF6 reporter transcription; actives raise or lower the signal
Chain of Hepatocyte nuclear factor 6 (Homo sapiens) (Q9UBC0 whole entry, looked up): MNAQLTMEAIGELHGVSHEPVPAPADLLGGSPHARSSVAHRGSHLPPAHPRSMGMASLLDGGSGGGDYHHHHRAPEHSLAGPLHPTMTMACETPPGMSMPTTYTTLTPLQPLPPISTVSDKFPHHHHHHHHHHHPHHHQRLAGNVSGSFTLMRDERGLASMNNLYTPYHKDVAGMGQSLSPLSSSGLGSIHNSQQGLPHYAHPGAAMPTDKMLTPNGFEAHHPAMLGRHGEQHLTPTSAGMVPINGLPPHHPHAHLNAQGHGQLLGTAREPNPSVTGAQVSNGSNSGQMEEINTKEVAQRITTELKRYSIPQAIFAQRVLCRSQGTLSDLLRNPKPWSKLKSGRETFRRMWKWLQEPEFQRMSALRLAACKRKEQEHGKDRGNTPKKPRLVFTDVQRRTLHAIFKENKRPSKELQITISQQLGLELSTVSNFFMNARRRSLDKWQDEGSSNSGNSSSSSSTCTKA
Summary of the method: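 Endogenous transcription factor activity in human HepG2 liver cells was captured through cis-regulated reporter constructs. After 24 h treatment, reporter mRNA was measured by RT-PCR with capillary electrophoresis, and activity was fitted in both directions relative to DMSO.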

[8] = target: Heat shock factor protein 1 (Homo sapiens) (UniProt Q00613); test: ATG_HSE_CIS: Attagene CIS-FACTORIAL HepG2 Assay for human Heat Shock Transcription Factor 1 (HSE) (AID 2282953); conditions: HepG2 HSE cis-reporter, Attagene RNA transcription; actives raise or lower the signal
Chain of Heat shock factor protein 1 (Homo sapiens) (Q00613 whole entry, looked up, the tested form may be a part): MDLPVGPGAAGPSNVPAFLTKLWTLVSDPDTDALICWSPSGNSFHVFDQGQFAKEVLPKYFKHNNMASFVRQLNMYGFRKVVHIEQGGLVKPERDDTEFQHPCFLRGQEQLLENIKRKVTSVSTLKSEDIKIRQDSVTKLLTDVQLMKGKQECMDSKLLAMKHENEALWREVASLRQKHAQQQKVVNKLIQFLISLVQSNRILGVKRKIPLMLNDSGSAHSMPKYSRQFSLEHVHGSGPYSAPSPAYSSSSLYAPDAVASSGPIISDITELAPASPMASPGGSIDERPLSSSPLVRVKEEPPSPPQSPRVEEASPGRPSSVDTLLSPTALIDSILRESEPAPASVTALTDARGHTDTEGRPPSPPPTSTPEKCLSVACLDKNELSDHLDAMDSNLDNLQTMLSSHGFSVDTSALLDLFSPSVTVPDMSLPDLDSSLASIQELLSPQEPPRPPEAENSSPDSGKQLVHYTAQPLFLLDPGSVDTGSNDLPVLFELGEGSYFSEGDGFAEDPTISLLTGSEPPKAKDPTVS
Summary of the method: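 Read-out: fluorescence of reporter-specific RT-PCR fragments separated by capillary electrophoresis. HepG2 carrying transfected cis-element reporter units; 24 h dosing; activity fitted in both directions relative to DMSO baseline.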

[9] = ATG_MRE_CIS: Attagene CIS-FACTORIAL HepG2 Assay for human Metal Responsive Element (MRE) (AID 2282954); conditions: HepG2 MRE cis-reporter transcription, Attagene multiplex; actives raise or lower the signal
Summary of the method: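 RT-PCR/capillary electrophoresis readout of reporter mRNA, 24 h post-dosing, in HepG2 cells transfected with multiplexed cis-regulated reporter constructs. Gain or loss of signal fitted bidirectionally against DMSO baseline.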

[10] = ATG_PBREM_CIS: Attagene CIS-FACTORIAL HepG2 Assay for human Phenobarbital-responsive Enhancer Module (PBREM) (AID 2282955); conditions: HepG2 PBREM cis-reporter, Attagene multiplexed transcription; actives raise or lower the signal
Summary of the method: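 Measures endogenous factor action on a phenobarbital-responsive enhancer module. HepG2 transiently carrying cis reporters, 24 h treatment, mRNA read-out by RT-PCR plus capillary electrophoresis.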

[11] = target: Paired box protein Pax-6 (Homo sapiens) (UniProt P26367); test: ATG_Pax6_CIS: Attagene CIS-FACTORIAL HepG2 Assay for human Paired Box 6 (PAX6) (AID 2282956); conditions: HepG2 CIS-FACTORIAL PAX6 reporter transcription, RNA readout; actives raise or lower the signal
Chain of Paired box protein Pax-6 (Homo sapiens) (P26367 whole entry, looked up): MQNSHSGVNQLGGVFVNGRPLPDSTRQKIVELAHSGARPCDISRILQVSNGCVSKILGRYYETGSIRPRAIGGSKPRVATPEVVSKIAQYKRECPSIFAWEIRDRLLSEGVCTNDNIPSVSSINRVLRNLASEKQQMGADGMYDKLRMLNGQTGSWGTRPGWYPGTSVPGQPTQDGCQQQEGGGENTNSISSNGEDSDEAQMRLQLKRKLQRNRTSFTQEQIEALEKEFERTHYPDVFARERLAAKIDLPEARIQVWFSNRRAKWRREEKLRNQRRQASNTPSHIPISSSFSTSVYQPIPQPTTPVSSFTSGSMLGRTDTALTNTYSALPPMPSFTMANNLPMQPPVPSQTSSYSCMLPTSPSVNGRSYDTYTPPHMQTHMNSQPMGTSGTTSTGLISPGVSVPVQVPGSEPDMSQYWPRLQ
Summary of the method: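 Fluorescent RT-PCR products separated by capillary electrophoresis report PAX6-linked promoter mRNA in HepG2 cells 24 h post-dose. Curves fitted bidirectionally, DMSO as negative control.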

[12] = ATG_PXRE_CIS: Attagene CIS-FACTORIAL HepG2 Assay for human Pregnane X Receptor Element (PXRE) (AID 2282957); conditions: HepG2 Attagene CIS-FACTORIAL PXRE reporter, mRNA; actives raise or lower the signal
Summary of the method: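 Endogenous transcription factor activity in HepG2 was gauged through induction of reporter mRNA driven by a cis-regulating promoter element, sampled 24 h post-treatment. Activity was fitted in both directions against DMSO negative control.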

[13] = ATG_PPRE_CIS: Attagene CIS-FACTORIAL HepG2 Assay for human Peroxisome Proliferator-activated Response Element (PPRE) (AID 2282958); conditions: HepG2 PPRE cis-element reporter, Attagene transcription factor profiling; actives raise or lower the signal
Summary of the method: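 PPRE activity in HepG2: transient cis-reporter transfection, 24 h compound incubation, reporter mRNA by RT-PCR and CE fluorescence; gain/loss fitted against DMSO.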

[14] = ATG_RORE_CIS: Attagene CIS-FACTORIAL HepG2 Assay for human RAR-related Orphan Receptor Element (RORE) (AID 2282959); conditions: HepG2 Attagene cis-factorial RORE reporter, mRNA; actives raise or lower the signal
Summary of the method: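 A 24-hour exposure of transfected HepG2 hepatoma cells precedes RNA isolation and reporter RT-PCR. Labeled products are digested with HpaI and resolved by capillary electrophoresis, with gain or loss of signal scored relative to DMSO.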

[15] = ATG_Sox_CIS: Attagene CIS-FACTORIAL HepG2 Assay for human SRY-box transcription factor (SOX) (AID 2282960); conditions: HepG2 Attagene cis-factorial SOX reporter, mRNA; actives raise or lower the signal
Summary of the method: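 HepG2, cis reporter units, 24 h exposure. Reporter mRNA: RT-PCR → FAM labelling → HpaI → CE fluorescence. Bidirectional fit vs DMSO.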

[16] = target: Transcription factor Sp1 (Homo sapiens) (UniProt P08047); test: ATG_Sp1_CIS: Attagene CIS-FACTORIAL HepG2 Assay for human Specificity Protein 1 (Sp1) (AID 2282961); conditions: HepG2 Sp1 cis-reporter transcription, actives raise or lower the signal
Chain of Transcription factor Sp1 (Homo sapiens) (P08047 whole entry, looked up, the tested form may be a part): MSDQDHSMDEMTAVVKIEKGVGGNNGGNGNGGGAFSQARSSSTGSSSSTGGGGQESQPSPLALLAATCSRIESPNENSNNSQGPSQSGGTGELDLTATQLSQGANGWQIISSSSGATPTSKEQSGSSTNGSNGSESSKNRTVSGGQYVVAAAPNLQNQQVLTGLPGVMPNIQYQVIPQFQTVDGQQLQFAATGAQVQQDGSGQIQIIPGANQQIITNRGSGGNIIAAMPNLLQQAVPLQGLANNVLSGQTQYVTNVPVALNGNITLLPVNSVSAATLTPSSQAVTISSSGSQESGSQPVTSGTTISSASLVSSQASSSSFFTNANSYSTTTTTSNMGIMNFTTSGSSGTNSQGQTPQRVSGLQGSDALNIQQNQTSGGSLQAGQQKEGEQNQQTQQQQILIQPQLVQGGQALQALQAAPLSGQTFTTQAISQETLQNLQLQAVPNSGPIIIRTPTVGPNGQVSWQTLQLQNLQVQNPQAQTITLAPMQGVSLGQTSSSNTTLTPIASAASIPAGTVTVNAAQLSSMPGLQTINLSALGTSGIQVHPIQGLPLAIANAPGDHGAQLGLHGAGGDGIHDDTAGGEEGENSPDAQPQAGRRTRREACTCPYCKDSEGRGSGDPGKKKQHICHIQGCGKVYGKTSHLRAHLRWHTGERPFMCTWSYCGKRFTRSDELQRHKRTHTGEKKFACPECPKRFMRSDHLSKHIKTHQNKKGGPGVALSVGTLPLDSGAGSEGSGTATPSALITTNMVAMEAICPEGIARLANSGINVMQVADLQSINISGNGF
Summary of the method: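 Liver-derived HepG2 cells, cis-element reporter library, 24 h treatment; RNA isolated, cDNA amplified with reporter-specific primers, FAM-labeled fragments sized on capillary analyzer. DMSO baseline, bidirectional curve fit.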

[17] = ATG_SREBP_CIS: Attagene CIS-FACTORIAL HepG2 Assay for human Sterol Regulatory Element Binding (SREBP) (AID 2282962); conditions: HepG2 Attagene cis-factorial SREBP reporter, mRNA; actives raise or lower the signal
Summary of the method: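 Endogenous factor activity is measured in HepG2 through multiplexed reporter units under cis-element control. Following a 24 h incubation, reporter transcripts are reverse-transcribed, PCR-amplified and sized by capillary electrophoresis; activity is fitted in both directions relative to DMSO.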

[18] = target: Signal transducer and activator of transcription 3 (Homo sapiens) (UniProt P40763); test: ATG_STAT3_CIS: Attagene CIS-FACTORIAL HepG2 Assay for human Signal Transducer and Activator of Transcription 3 (STAT3) (AID 2282963); conditions: HepG2, Attagene cis-factorial STAT3 reporter transcription; actives raise or lower the signal
Chain of Signal transducer and activator of transcription 3 (Homo sapiens) (P40763 whole entry, looked up, the tested form may be a part): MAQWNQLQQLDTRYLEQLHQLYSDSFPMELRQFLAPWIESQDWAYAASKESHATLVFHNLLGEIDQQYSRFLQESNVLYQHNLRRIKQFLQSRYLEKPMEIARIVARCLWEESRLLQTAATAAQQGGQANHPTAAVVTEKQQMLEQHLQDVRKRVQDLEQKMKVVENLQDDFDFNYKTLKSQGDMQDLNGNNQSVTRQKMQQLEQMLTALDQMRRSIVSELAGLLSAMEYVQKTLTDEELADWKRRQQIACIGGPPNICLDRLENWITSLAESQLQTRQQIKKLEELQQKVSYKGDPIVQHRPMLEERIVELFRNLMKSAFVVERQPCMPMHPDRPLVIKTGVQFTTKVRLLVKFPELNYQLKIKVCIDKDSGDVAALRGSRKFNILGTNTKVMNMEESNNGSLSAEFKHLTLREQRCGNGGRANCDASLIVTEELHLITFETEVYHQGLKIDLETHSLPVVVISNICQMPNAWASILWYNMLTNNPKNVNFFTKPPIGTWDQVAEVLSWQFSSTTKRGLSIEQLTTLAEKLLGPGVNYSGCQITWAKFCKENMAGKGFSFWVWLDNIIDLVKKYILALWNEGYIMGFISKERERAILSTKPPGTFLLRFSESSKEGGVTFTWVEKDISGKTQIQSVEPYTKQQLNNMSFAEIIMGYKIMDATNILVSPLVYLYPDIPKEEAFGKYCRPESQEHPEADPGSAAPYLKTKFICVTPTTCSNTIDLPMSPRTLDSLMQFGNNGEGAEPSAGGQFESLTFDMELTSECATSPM
Summary of the method: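 Readout: fluorescent reporter mRNA fragments resolved by capillary electrophoresis. Setup: HepG2 transfected with MRTUs reporting endogenous transcription-factor activity, dosed 24 h. Gain or loss of signal fitted bidirectionally against DMSO control.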

[19] = ATG_TA_CIS: Attagene CIS-FACTORIAL HepG2 Assay for human TA Basal Promoter (AID 2282964); conditions: HepG2 Attagene CIS-factorial TA basal promoter reporter; actives raise or lower the signal
Summary of the method: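 Transfected HepG2, 24 h compound exposure; RNA → RT-PCR → FAM primer extension → HpaI cut → CE fluorescence. Gain/loss-of-signal fitted against DMSO negative control. Background-control readout.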

Measured: outcome

CC(C)=CCCC(C)CCOC(=O)C(C)C (centres undefined)
inactive: all assays above

O=C(O)C(F)(OC(F)(F)C(F)(OC(F)(F)C(F)(F)C(F)(F)F)C(F)(F)F)C(F)(F)F (centres undefined)
not listed: [12]
inactive: all other assays above

OC[C@@H](O)[C@@H](O)[C@H](O)[C@@H](O)CO
not listed: [2] | [10] | [12] | [13]
inactive: all other assays above

Nc1ccc(S(=O)(=O)Nc2nccs2)cc1
not listed: [6] | [10] | [14]
inactive: all other assays above

C=CC(F)(F)C(F)(F)C(F)(F)C(F)(F)C(F)(F)C(F)(F)C(F)(F)C(F)(F)C=C
inactive: all assays above

O=P(O)(O)OCCC(F)(F)C(F)(F)C(F)(F)C(F)(F)C(F)(F)C(F)(F)F
inactive: all assays above

FC(F)(F)C(F)(F)C(F)(F)C(F)(F)CCI
not listed: [8]
inactive: all other assays above

Source: PubChem BioAssay (EPA / NIEHS)
